Assay results as given in PubChem BioAssay.
Results filed as inconclusive are left out. Active and inactive are the calls of the source.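 How the source made its calls, unless noted: active means normalized viability below 100% at a tested concentration; inactive means the rest.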

Assays:
[1] = growth inhibition of DIPG glioma cells, dose response, cell-based, SU-DIPG-XIII, MIPE4.0, CellTiter-Glo, qHTS (AID 1347061; cut-off not given, nearly all actives have AC50 up to about 37 µM;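 further: cells exposed to compound for 48 hours before readout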); settings: SU-DIPG-XIII viability, CellTiter-Glo ATP luminescence
[2] = growth inhibition of DIPG glioma cells, dose response, cell-based, JHH-DIPG-1, MIPE4.0, CellTiter-Glo, qHTS (AID 1347062; cut-off not given, nearly all actives have AC50 up to about 27 µM;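 on AC50: cells exposed to compound for two days before readout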); settings: JHH-DIPG-1 viability, CellTiter-Glo ATP luminescence
[3] = growth inhibition of DIPG glioma cells, dose response, cell-based, SU-DIPG-IV, MIPE4.0, CellTiter-Glo, qHTS (AID 1347063; cut-off not given, nearly all actives have AC50 up to about 30 µM;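 further: compound exposure lasted 48 hours before the viability readout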); settings: SU-DIPG-IV viability, CellTiter-Glo ATP luminescence
[4] = growth inhibition of DIPG glioma cells, dose response, cell-based, SU-DIPG-XIII, MIPE5.0, CellTiter-Glo, qHTS (AID 1347064; cut-off not given, nearly all actives have AC50 up to about 23 µM;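 on AC50: cells exposed to compound for 48 hours before the viability read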); settings: SU-DIPG-XIII viability, CellTiter-Glo ATP luminescence
[5] = viability loss in pontine glioma line – cell-based, SU-DIPG-XXV, MIPE5.0, CellTiter-Glo, qHTS, dose response (AID 1347065; cut-off not given, nearly all actives have AC50 up to about 26 µM;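 further: cells exposed to compound for 48 hours before ATP readout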); settings: CellTiter-Glo ATP luminescence
[6] = SU-DIPG-VI glioma cell viability, MIPE4.0 library, CellTiter-Glo luminescence, qHTS (AID 1347066; cut-off not given, nearly all actives have AC50 up to about 30 µM;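 further: cells exposed to compound for 48 hours before readout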); settings: CellTiter-Glo ATP luminescence
[7] = JHH-DIPG-1 glioma cell viability, MIPE5.0 library, CellTiter-Glo luminescence, qHTS (AID 1347067; cut-off not given, nearly all actives have AC50 up to about 26 µM;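 further: cells exposed to compound for 48 hours before readout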); settings: JHH-DIPG-1 glioma viability, CellTiter-Glo ATP luminescence
[8] = SU-DIPG-XXV glioma cell viability, MIPE5.0 library, qHTS (AID 1347068; cut-off not given, nearly all actives have IC50 up to about 30 µM;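 on IC50: cells exposed to compound for 48 hours before viability readout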)
[9] = ovarian cancer cell viability with rucaparib, profiling panel, oncology-focused library, rucaparib conditional (AID 1508598); settings: patient-derived ovarian cancer cells, CellTiter-Glo viability, 144 h, active compounds read low

Cc1cc(Nc2nc(N[C@@H](C)c3ncc(F)cn3)ncc2Cl)n[nH]1
inactive: viability ([9]; at 0.000305 µM, OCI-C5x cells, without rucaparib) 105% | viability ([9]; at 0.00122 µM, OCI-C5x cells, with rucaparib 10 µM, 100% = cells with rucaparib alone) 112% | viability ([9]; at 0.00122 µM, OCI-C5x cells, without rucaparib) 112% | viability ([9]; at 0.00488 µM, OCI-C5x cells, with rucaparib 10 µM, 100% = cells with rucaparib alone) 106% | viability ([9]; at 0.00488 µM, OCI-C5x cells, without rucaparib) 115% | viability ([9]; at 0.00488 µM, OCI-P5x cells, with rucaparib 20 µM, 100% = cells with rucaparib alone) 102% | viability ([9]; at 0.0195 µM, OCI-C5x cells, with rucaparib 10 µM, 100% = cells with rucaparib alone) 112% | viability ([9]; at 0.0195 µM, OCI-C5x cells, without rucaparib) 102% | viability ([9]; at 0.0195 µM, OCI-P5x cells, with rucaparib 20 µM, 100% = cells with rucaparib alone) 101% | viability ([9]; at 0.0781 µM, OCI-C5x cells, with rucaparib 10 µM, 100% = cells with rucaparib alone) 102% | viability ([9]; at 0.0781 µM, OCI-C5x cells, without rucaparib) 104% | viability ([9]; at 0.0781 µM, OCI-P5x cells, without rucaparib) 101% | viability ([9]; at 0.313 µM, OCI-C5x cells, without rucaparib) 102% | viability ([9]; at 1.25 µM, OCI-C5x cells, without rucaparib) 101%
active: AC50 [1] 16.6 µM | AC50 [2] 9.35 µM | AC50 [3] 13.2 µM | AC50 [4] 1.48 µM | AC50 [5] 661 nM | AC50 [6] 9.35 µM | AC50 [7] 934 nM | IC50 [8] 1.48 µM | viability ([9]; at 0.000305 µM, OCI-C5x cells, with rucaparib 10 µM, 100% = cells with rucaparib alone) 99.3% | viability ([9]; at 0.000305 µM, OCI-P5x cells, with rucaparib 20 µM, 100% = cells with rucaparib alone) 91% | viability ([9]; at 0.000305 µM, OCI-P5x cells, without rucaparib) 91.4% | viability ([9]; at 0.00122 µM, OCI-P5x cells, with rucaparib 20 µM, 100% = cells with rucaparib alone) 92.4% | viability ([9]; at 0.00122 µM, OCI-P5x cells, without rucaparib) 97.8% | viability ([9]; at 0.00488 µM, OCI-P5x cells, without rucaparib) 99.3% | viability ([9]; at 0.0195 µM, OCI-P5x cells, without rucaparib) 99.8% | viability ([9]; at 0.0781 µM, OCI-P5x cells, with rucaparib 20 µM, 100% = cells with rucaparib alone) 96.5% | viability ([9]; at 0.313 µM, OCI-C5x cells, with rucaparib 10 µM, 100% = cells with rucaparib alone) 97.7% | viability ([9]; at 0.313 µM, OCI-P5x cells, with rucaparib 20 µM, 100% = cells with rucaparib alone) 85.8% | viability ([9]; at 0.313 µM, OCI-P5x cells, without rucaparib) 99.9% | viability ([9]; at 1.25 µM, OCI-C5x cells, with rucaparib 10 µM, 100% = cells with rucaparib alone) 78.7% | viability ([9]; at 1.25 µM, OCI-P5x cells, with rucaparib 20 µM, 100% = cells with rucaparib alone) 80.1% | viability ([9]; at 1.25 µM, OCI-P5x cells, without rucaparib) 86.6% | viability ([9]; at 5 µM, OCI-C5x cells, with rucaparib 10 µM, 100% = cells with rucaparib alone) 46.6% | viability ([9]; at 5 µM, OCI-C5x cells, without rucaparib) 55.9% | viability ([9]; at 5 µM, OCI-P5x cells, with rucaparib 20 µM, 100% = cells with rucaparib alone) 30.7% | viability ([9]; at 5 µM, OCI-P5x cells, without rucaparib) 24.9%

CO[C@H]1C(=O)[C@]2(C)[C@@H](OC)C[C@H]3OC[C@@]3(OC(C)=O)[C@H]2[C@H](OC(=O)c2ccccc2)[C@]2(O)C[C@H](OC(=O)[C@H](O)[C@@H](NC(=O)OC(C)(C)C)c3ccccc3)C(C)=C1C2(C)C
inactive: outcome [1] | outcome [2] | outcome [3] | outcome [4] | outcome [6] | outcome [7]
active: AC50 [5] 1.86 nM

C=C1C[C@@]2(O)O[C@@]3(C[C@H]2C(C)C)[C@@H](C)CC[C@@H]13
inactive: outcome [1] | outcome [2] | outcome [3] | outcome [4] | outcome [6] | outcome [8]

CC(C)(C)COc1ccc(-n2cc(C(=O)O)cn2)cc1C#N
inactive: outcome [1] | outcome [2] | outcome [3] | outcome [5] | outcome [6] | outcome [8]

O=C(O)c1cc(O)c2c(c1)C(=O)c1cccc(O)c1C2=O
inactive: outcome [1] | outcome [2] | outcome [3] | outcome [4] | outcome [7] | outcome [8]

CCC(C)CCCCC(=O)N[C@@H](CCN)C(=O)NC(C(=O)N[C@H](CCN)C(=O)N[C@@H]1CCNC(=O)C([C@@H](C)O)NC(=O)[C@@H](CCN)NC(=O)[C@@H](CCN)NC(=O)[C@@H](CC(C)C)NC(=O)[C@H](Cc2ccccc2)NC(=O)[C@H](CCN)NC1=O)[C@@H](C)O (stereo partly specified)
inactive: outcome [1] | outcome [2] | outcome [3] | outcome [5] | outcome [6] | outcome [7] | outcome [8]

CNC(=O)c1ccc(Nc2cc(Nc3ccccc3S(=O)(=O)C(C)C)c3cc[nH]c3n2)nc1
active: AC50 [1] 16.6 µM | AC50 [2] 14.8 µM | AC50 [3] 11.8 µM | AC50 [6] 16.6 µM
